Tested on: Trichuris muris adult worms
Assay: mean motility score (Paragon pixel variance) of adult worms (arbitrary units); higher = more motile worms, i.e. less anthelmintic effect; extreme values may be limits of the assay
Settings: 100 µM; 24 h
Procedure, shortened: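 Each drug was tested with three worms in three wells, run over three separate occasions and vehicle and positive controls included. The worms were single adult Trichuris muris from infected NOD SCID mice, held for 24 h at 37°C and 5% CO2 in 100 μL RPMI-1640 with antibiotics and drug at 100 μM (1% v/v DMSO) in 96-well plates. Motility score was derived by Paragon pixel-variance analysis of films from an automated phenotyping platform and averaged over replicate wells.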

Compound | mean motility score
COc1nc(C)nc(Cl)c1NC1=NCCN1 [moxonidine] | 3500
CC1=C(C(=O)O)N2C(=O)[C@@H](NC(=O)[C@H](N)c3ccccc3)[C@H]2SC1 [cephalexin] | 4830
CCCCNc1ccc(C(=O)OCCN(C)C)cc1 [tetracaine] | 4810
OC(CCCN1CCCCC1)(c1ccccc1)c1ccccc1 [diphenidol] | 1940
CC[N+](CC)(CC)CCOc1cccc(OCC[N+](CC)(CC)CC)c1OCC[N+](CC)(CC)CC.[I-].[I-].[I-] [gallamine triethiodide] | 4310
CC1(C)S[C@@H]2[C@H](NC(=O)COc3ccccc3)C(=O)N2[C@H]1C(=O)O [penicillin V] | 1470
CC[C@H]1OC(=O)[C@H](C)[C@@H](O[C@H]2C[C@@](C)(OC)[C@@H](O)[C@H](C)O2)[C@H](C)[C@@H](O[C@@H]2O[C@H](C)C[C@H](N(C)C)[C@H]2O)[C@](C)(OC)C[C@@H](C)C(=O)[C@H](C)[C@@H](O)[C@]1(C)O [clarithromycin] | 2330
COc1cc(C(C)=O)ccc1OCCCN1CCC(c2noc3cc(F)ccc23)CC1 [iloperidone] | 1950
Cn1cnc2c1c(=O)[nH]c(=O)n2C [theobromine] | 859
O=C(COc1ccc(Cl)cc1)N1CCN(Cc2ccc3c(c2)OCO3)CC1 [fipexide] | 241
Oc1nc2ccccc2n1CCCN1CCC(n2c(O)nc3cc(Cl)ccc32)CC1 [domperidone] | 3910
N[C@@H](CC(=O)O)C(=O)O [aspartic acid] | 3610

From the supplement of paper PMC10503962
